Inconclusive results are not listed. Values without a mark were called inactive. Activity calls are given as the source filed them. Calls follow the shape of the dose curve; as a rule, active = well fitted inhibition curve with a large enough effect; inconclusive = small, poorly fitted or top-dose-only effect; inactive = no such curve, though single readings can be large or run the other way. Residues, ends and D or L forms follow the SMILES beside them.
assay: BET inhibitor-based combinations targeting novel dependencies in MECOM-rearranged (r) AML: MV-4-11 cell line (AID 2202233); conditions: MV-4-11 AML viability, CellTiter-Glo luminescence, 48 h; series mostly up to 46 µM; viability, % of control: at the top concentration; also: nearly all actives have a fitted effect of over 45% in size;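 as to viability, % of control: plate controls were DMSO for no effect and blank wells for full effect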
Excerpt: Ecotropic viral insertion site 1 (EVI1) is located on chromosome 3q26.2 as part of the MECOM (MDS and EVI1 complex) locus. Under normal hematopoiesis, EVI1 is a regulator of hematopoietic stem cell maintenance and self-renewal and EVI1 levels decrease as the cells differentiate. In approximately 5-10% of de novo acute myeloid leukemia (AML) EVI1 is aberrantly expressed, including Chromosomal inv(3)(q21;q26.2) or t(3;3)(q21;q26.2) alterations (MECOM-r) that account for about 50% of AML with EVI1 overexpression 31. AMLs with high levels of EVI1 have a poor prognosis and an overall survival time averaging between 10-14 months. EVI1 overexpression confers resistance in leukemia cells, highlighting the need to develop new targeted therapies for EVI1 overexpressing AMLs. Here, we performed an unbiased chemical drug screening by evaluating the single agent activity of a collection of 2,480 oncology-focused, approved and investigational drugs (NCATS Mechanism Interrogation Plates, MIPE v5.0) against a panel of seven AML cell lines. These included four MECOM-r cell-lines (AML-191, AML-194, UCSD-AML1 and HNT-34) and three non-MECOM-r AMLs (MV4-11, OCI-AML3 and SET-2). Exploiting the mechanistic redundancy built in the library, we identified target-level sensitivities in MECOM-r AML cells and relative activity as compared to other AML subtypes.
A collection of 2480 mechanistically annotated dugs (MIPE v5.0) was used to screen four 3q26.2 rearranged AML cell lines and three non-3q26.2 rearranged AML cell lines. This library purposely exploits redundancy by including multiple inhibitors of key onco-targets, while simultaneously encompassing mechanistic diversity, targeting more than 800 distinct mechanisms of action. Briefly, cells were seeded in 5 uL of growth media using a Multidrop Combi dispenser into 1536 well white polystyrene tissue culture treated plates (Corning) at a density of 500cells/well. For each cell-line, for each of the 2480 drugs in MIPE v5.0 library, an 11-point dose curve was generated via a 1536 pin-tool. Plates were incubated for 48 hr at standard incubator conditions, covered by a stainless steel gasketed lid to prevent evaporation. Cell viability was determined by luminescence based, Cell Titer Glo assay (Promega). In detail, 3 uL of Cell Titer Glo were added to each well and plates were incubated at room temperature for 15 min with a stainless-steel lid in place. Luminescence readings were taken using a Viewlux (PerkinElmer) with a 2 s exposure time per plate. Compound dose-response curves were normalized to DMSO and empty well controls on each plate. Quantitative drug activity data from dose-response curves was determined utilizing area Under the Curve (AUC) and Z-transformed AUC (Z-AUC, a mean-centering transformation applied to each individual cell-line screened).
Potency is read from the fitted curve at half-maximal effect.

Row | SMILES | Potency | viability, % of control
1 | COc1cc2ncnc(Nc3cccc(Br)c3)c2cc1OC | 9340 nM (active) | 
2 | COc1ccc(Cc2nccc3cc(OC)c(OC)cc23)cc1OC | 18600 nM (active) | 
3 | Nc1ccn([C@@H]2CS[C@H](CO)O2)c(=O)n1 |  | 118%
4 | CC(C)(O)c1cc2nc(-c3cnc(N)nc3)nc(N3CCOCC3)c2s1 | 1320 nM (active) | 
5 | CC(C)c1c(C(=O)Nc2ccccc2)c(-c2ccccc2)c(-c2ccc(F)cc2)n1CC[C@@H](O)C[C@@H](O)CC(=O)O | 5740 nM (active) | 
6 | COCCOc1ccc2c(c1)ncn2-c1ccc2cccc(N3CCC(N)CC3)c2n1 | 18.6 nM (active) | 
7 | c1cn2cc(-c3ccc4cn[nH]c4c3)nc(Nc3ccc(N4CCOCC4)cc3)c2n1 | 1660 nM (active) | 
8 | CCC[C@H](N[C@@H](C)C(=O)N1[C@@H]2CCCC[C@H]2C[C@H]1C(=O)O)C(=O)OCC |  | 111%
9 | CCOc1ccccc1N=Nc1c(C)[nH]n(-c2nc(-c3ccccc3)cs2)c1=O |  | 122%
10 | Nc1nc(=O)n([C@H]2C[C@H](O)[C@@H](CO)O2)cc1F | 14.8 nM (active) | 
11 | CNC(=O)Nc1ccc(-c2nc(N3CC4CCC(C3)O4)c3cnn(C4CCC5(CC4)OCCO5)c3n2)cc1 | 166 nM (active) | 
12 | CO[C@@H](C)Cn1c(=O)n(C)c2cnc3ccc(-c4cncc(C(C)(C)O)c4)cc3c21 | 332 nM (active) | 
13 | c1cc(OCCN2CCCCC2)cc(-c2n[nH]c3ccc(-c4ncn[nH]4)cc23)c1 | 1860 nM (active) | 
14 | Cc1cc(SCc2sc(-c3ccc(C(F)(F)F)cc3)nc2C)ccc1OCC(=O)O |  | 110%
15 | Cc1c(F)cc(C(=O)NC2CC2)cc1-c1ccc(C(=O)NCC(C)(C)C)cn1 |  | 74.5%
16 | CC(C)Oc1ccc2c(=O)c(-c3ccccc3)coc2c1 |  | 104%
17 | COC(=O)[C@H](Cc1ccccc1)NC(=O)[C@@H](N)CC(=O)O (H-Asp-Phe-OMe) |  | 127%
18 | CCOC(=O)c1ccnc(CNCC(=O)N(CC)CCN(C)C)c1 |  | 36.1%
19 | CN(CCOc1ccc(CC2SC(=O)NC2=O)cc1)c1ccccn1 (stereo not given) |  | 103%
20 | CN(C)c1nc(N(C)C)nc(N(C)C)n1 |  | 102%

Row | SMILES | Potency | viability, % of control
21 | CC(C)c1cnn2c(NCc3ccccc3)cc(N[C@@H](CO)[C@H](O)CO)nc12 | 372 nM (active) | 
22 | CN1C(=O)N[C@@H](Cc2c[nH]c3c(Cl)cccc23)C1=O |  | 101%
23 | COc1cc(OC)c(/C=C/S(=O)(=O)Cc2ccc(OC)c(NCC(=O)O)c2)c(OC)c1 | 263 nM (active) | 
24 | CC(C)C[C@H](NC(=O)[C@@H](O)[C@H](N)Cc1ccccc1)C(=O)O |  | 129%
25 | O=C1CCCC2=C1C(c1[nH]ncc1Cl)N=C(Nc1nc3ccccc3o1)N2 (stereo not given) | 10500 nM (active) | 
26 | CCCn1c(=O)c2[nH]c(C34CC5CC3C[C@@H](C5)C4)nc2n(CCC)c1=O | 20900 nM (active) | 
27 | CCCc1c(OCCCOc2ccc(OCC(=O)O)cc2)ccc(C(C)=O)c1O |  | 120%
28 | COc1cccc2nc(-c3cccs3)nc(NN3C(=O)C=C(C)C3=O)c12 | 166 nM (active) | 
29 | COc1cc(OC2CCN(C)CC2)ccc1Nc1ncc2c(n1)n(C1CCCC1)c(=O)n2C | 3320 nM (active) | 
30 | CCCN[C@H]1CCc2nc(N)sc2C1 | 934 nM (active) | 
31 | COc1ccc2nc3cc(Cl)ccc3c(Nc3cc(CN4CCCC4)c(O)c(CN4CCCC4)c3)c2n1 | 4680 nM (active) | 
32 | Cc1cc(Nc2cc(CN3CCOCC3)c3nc(C)c(Cc4ccc(Cl)cc4F)n3n2)n[nH]1 | 235 nM (active) | 
33 | CN(C)c1ccc2nc3ccc(=[N+](C)C)cc-3sc2c1 | 2630 nM (active) | 
34 | Cc1cc(O)c2c(c1)C(=O)c1cc(O)cc(O)c1C2=O |  | 95.5%
35 | COc1cccc(-c2cc(=O)c3ccccc3o2)c1N | 20900 nM (active) | 
36 | O=C1c2c(O)ccc(O)c2C(=O)c2c(NCCNCCO)ccc(NCCNCCO)c21 | 74.2 nM (active) | 
37 | COC(=O)Nc1cc(Nc2cc(NC3CC3)c3ncc(C#N)n3n2)c(Cl)c(N2CCN(C)CC2)c1 | 833 nM (active) | 
38 | CNC(=O)c1cc(Oc2ccc(NC(=O)Nc3ccc(Cl)c(C(F)(F)F)c3)c(F)c2)ccn1 | 590 nM (active) | 
39 | CC(C)(C)Cn1c(N)nc2ccc(-c3[nH]c(C(C)(C)C)nc3-c3ccc(F)cc3)nc21 | 18600 nM (active) | 
40 | CCCCCCNC(=O)n1cc(F)c(=O)[nH]c1=O | 1660 nM (active) | 

From PubChem BioAssay (NCATS)
